# Results from paper PMC3218832.
# Experiments:
# Assay in all cases: protein binding microarray; high values mean tight binding
# Conditions in all cases: dsDNA, one strand shown
# RELARELA (p65 homodimer) = RELARELA (p65 homodimer) (Homo sapiens, UniProt Q04206 1-307)
# p50p50 homodimer = p50p50 homodimer (Homo sapiens, UniProt P19838 7-356)
# p52p52 homodimer = target: T1, p52p52 homodimer (Homo sapiens, UniProt Q00653 4-332)
# T1 sequence: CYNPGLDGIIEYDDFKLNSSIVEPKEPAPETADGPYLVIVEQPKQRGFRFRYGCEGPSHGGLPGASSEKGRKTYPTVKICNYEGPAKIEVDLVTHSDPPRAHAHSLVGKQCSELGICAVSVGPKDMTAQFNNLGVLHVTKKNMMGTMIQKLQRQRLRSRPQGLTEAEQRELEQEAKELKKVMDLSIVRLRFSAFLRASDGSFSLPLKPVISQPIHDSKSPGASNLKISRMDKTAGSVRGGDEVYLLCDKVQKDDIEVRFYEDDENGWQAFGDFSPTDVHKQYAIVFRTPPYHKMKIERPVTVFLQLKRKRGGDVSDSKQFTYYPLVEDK
# [1] = target: RELA (p65) subunit of heterodimer;p50 subunit (Homo sapiens;Homo sapiens, UniProt Q04206;P19838 1-307;7-356)
# [2] = target: RELA (p65) subunit of heterodimer;p52 subunit (Homo sapiens;Homo sapiens, UniProt Q04206;Q00653 1-307;4-332)
# RELB subunit;p50 subunit = RELB subunit;p50 subunit (Homo sapiens;Homo sapiens, UniProt Q01201;P19838 120-401;7-356)
# RELB subunit;p52 subunit = target: T2, RELB subunit;p52 subunit (Homo sapiens;Homo sapiens, UniProt Q01201;Q00653 120-401;4-332)
# T2 sequence 1: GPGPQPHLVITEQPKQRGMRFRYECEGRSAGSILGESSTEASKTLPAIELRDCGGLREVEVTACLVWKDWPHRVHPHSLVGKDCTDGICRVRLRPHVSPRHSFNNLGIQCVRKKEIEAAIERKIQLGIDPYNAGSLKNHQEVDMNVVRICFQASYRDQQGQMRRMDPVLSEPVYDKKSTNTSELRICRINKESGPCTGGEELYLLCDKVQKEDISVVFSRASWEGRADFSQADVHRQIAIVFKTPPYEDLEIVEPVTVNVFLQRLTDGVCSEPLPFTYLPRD
# T2 sequence 2: T1 sequence
# [3] = target: C-Rel subunit;p50 subunit (Homo sapiens;Homo sapiens, UniProt Q04864;P19838 1-285;7-356)
# [4] = target: T3, C-Rel subunit;p52 subunit (Homo sapiens;Homo sapiens, UniProt Q04864;Q00653 1-285;4-332)
# T3 sequence 1: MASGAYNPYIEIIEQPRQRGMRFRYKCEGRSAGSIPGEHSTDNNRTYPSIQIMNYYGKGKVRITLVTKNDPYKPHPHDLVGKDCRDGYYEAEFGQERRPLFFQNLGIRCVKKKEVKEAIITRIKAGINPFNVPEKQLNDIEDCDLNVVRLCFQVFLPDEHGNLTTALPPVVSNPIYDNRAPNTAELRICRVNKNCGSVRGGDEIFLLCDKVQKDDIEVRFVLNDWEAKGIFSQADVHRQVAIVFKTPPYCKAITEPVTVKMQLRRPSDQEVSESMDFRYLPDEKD
# T3 sequence 2: T1 sequence
# Chain of RELA (p65) subunit of heterodimer;p50 subunit (Q04206 1-307, chain 1 of 2): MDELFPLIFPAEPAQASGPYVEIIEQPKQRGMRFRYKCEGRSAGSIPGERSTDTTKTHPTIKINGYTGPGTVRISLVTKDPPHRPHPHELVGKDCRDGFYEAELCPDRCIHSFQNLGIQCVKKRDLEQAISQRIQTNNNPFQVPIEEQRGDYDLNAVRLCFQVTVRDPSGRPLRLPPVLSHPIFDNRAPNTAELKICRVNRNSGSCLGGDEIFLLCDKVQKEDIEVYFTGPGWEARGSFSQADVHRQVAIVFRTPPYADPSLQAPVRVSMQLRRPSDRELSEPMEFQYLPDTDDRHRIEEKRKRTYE
# Chain of RELA (p65) subunit of heterodimer;p50 subunit (P19838 7-356, chain 2 of 2): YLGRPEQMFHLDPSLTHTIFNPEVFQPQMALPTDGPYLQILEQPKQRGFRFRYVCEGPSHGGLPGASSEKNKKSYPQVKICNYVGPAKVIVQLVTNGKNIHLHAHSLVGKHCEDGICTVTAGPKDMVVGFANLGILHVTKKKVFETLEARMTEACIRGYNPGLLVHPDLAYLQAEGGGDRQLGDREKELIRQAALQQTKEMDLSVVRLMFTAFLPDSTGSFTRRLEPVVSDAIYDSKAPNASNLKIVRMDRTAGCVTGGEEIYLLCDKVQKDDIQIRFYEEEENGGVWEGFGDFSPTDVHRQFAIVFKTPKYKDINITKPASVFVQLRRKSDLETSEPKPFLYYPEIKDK
# Chain of RELARELA (p65 homodimer) (Q04206 1-307): as the sequence (Q04206 1-307, chain 1 of 2) above
# Chain of p50p50 homodimer (P19838 7-356): as the sequence (P19838 7-356, chain 2 of 2) above
Sequence,binding signal (RELARELA (p65 homodimer)) [z-score],binding signal (p50p50 homodimer) [z-score],binding signal (p52p52 homodimer) [z-score],binding signal [1] [z-score],binding signal [2] [z-score],binding signal (RELB subunit;p50 subunit) [z-score],binding signal (RELB subunit;p52 subunit) [z-score],binding signal [3] [z-score],binding signal [4] [z-score]
AGGGAGTTCCT,0.744,0.856,1.12,0.667,0.798,0.721,0.659,0.315,0.64
AAGTTTCTCCC,0.793,0.601,0.198,0.383,0.17,0.576,0.357,0.423,0.189
CGATATATCCC,0.113,-0.443,-0.0767,-0.33,-0.28,-0.357,-0.154,-0.427,-0.465
CAGGACACCCT,-0.817,-1.69,-0.717,-0.865,-0.828,-0.795,-0.656,-1.21,-0.705
AGAAGTCTCCT,-0.456,-1.85,-0.738,-0.94,-0.879,-0.942,-0.985,-1.36,-0.926
AAGGACGCCCT,-0.995,-2.2,-0.8,-0.915,-0.945,-1.1,-0.803,-1.23,-0.928
GAAATCGCCCC,0.357,0.544,0.298,0.401,0.557,0.494,0.759,0.842,0.389
GGATAGACCCC,-0.296,-0.324,-0.227,-0.111,-0.128,-0.398,0.071,-0.41,-0.251
GAAGTACCCCC,0.109,1.25,0.815,1.31,1.14,1.27,1.33,0.887,0.946
GAATTGTTCCT,0.0616,-1.38,-0.497,-0.672,-0.721,-1.09,-0.587,-0.937,-0.574
GAATTGTCCCC,1.03,1.37,1.34,1.38,1.18,1.38,1.61,1.27,0.963
AAGAGCATCCT,-0.702,-1.75,-0.753,-1.09,-1.17,-1.16,-0.978,-1.52,-1.15
CGAATGATCCT,-0.807,-1.92,-0.659,-0.966,-0.935,-1.16,-0.928,-1.72,-0.968
GGATATGCCCT,0.304,-1.18,-0.574,-0.276,-0.49,-0.93,-0.689,-0.384,-0.294
AAGGTACTCCC,-0.19,0.76,0.735,0.376,0.386,0.54,0.302,0.206,0.449
GAAAGGTTCCC,0.328,-0.486,-0.241,-0.184,-0.334,-0.203,-0.316,-0.141,-0.167
CAGTGAACCCC,-0.0364,-0.483,-0.201,-0.227,-0.346,-0.298,-0.205,-0.189,-0.119
AGAGGCCTCCT,-0.539,-1.92,-0.785,-1.08,-1.07,-1.08,-0.973,-1.66,-0.937
CAATATTTCCC,2.26,1.03,0.706,1.27,1.06,0.775,0.965,1.45,1.08
CGAGTGGTCCC,-0.301,-0.0725,-0.0457,-0.513,-0.369,0.0154,-0.138,-0.515,-0.428
GAATTTGTCCC,1.3,0.832,0.9,1.01,0.944,0.998,0.873,1.27,0.573
AAAAAGCTCCT,-0.678,-1.47,-0.675,-1.01,-1.04,-1.17,-1.06,-1.49,-1.07
AAGAGGCCCCT,-0.777,0.359,-0.0334,-0.301,-0.248,0.196,0.191,-0.344,-0.287
CGATTAGTCCT,-0.163,-1.16,-0.532,-0.961,-0.861,-1.12,-0.766,-1.1,-0.684
CAGTGGCTCCC,-0.478,-1.44,-0.661,-0.743,-0.817,-0.932,-0.764,-1.22,-0.857
GGAAGCCTCCC,-0.446,-1.14,-0.595,-0.524,-0.721,-0.789,-0.717,-0.888,-0.726
GGAGGAGTCCC,0.299,0.853,0.586,0.889,0.831,0.725,0.409,0.717,0.541
GGAGGTACCCT,-0.125,0.0465,-0.0665,0.0938,0.0265,0.0938,-0.25,-0.0429,0.0544
GGAAGACTCCT,-0.12,-1.87,-0.778,-0.958,-1.02,-1.23,-0.943,-1.17,-0.891
